# Experimental data taken from PubChem BioAssay (EPA / NIEHS).
# Where “and” joins values, the source holds several entries; their conditions need not be identical. Equal entries are not always repeated. Inconclusive results are not listed. The source holds several records for some structures; these can differ, active in one and inactive in another. Calls of active or inactive are those of the source. The calls were made as follows, unless noted: active = hit-call score of the fitted dose curve at least 0.9, where 1 is the maximum; inactive = score below 0.9.
# Experiments:
# [1] = ATG_NFI_CIS: Attagene CIS-FACTORIAL HepG2 Assay for human Nuclear Factor I (NFI) (AID 2282989); conditions: HepG2 cis-regulatory reporter, NFI response element transcription; actives raise or lower the signal
# Procedure, shortened: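 After transient transfection of HepG2 with cis-promoter reporter constructs and 24 h dosing, RNA is reverse-transcribed, amplified, 6-FAM end-labelled and HpaI-digested before capillary analysis. Bidirectional curve fitting against DMSO.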
# [2] = molecular target: Myc proto-oncogene protein (Homo sapiens) (UniProt P01106); assay: ATG_Myc_CIS: Attagene CIS-FACTORIAL HepG2 Assay for human Myelocytomatosis (Myc) Proto-Oncogene Transcription Factor (AID 2282990); conditions: HepG2, Attagene cis-reporter transcription factor activity; actives raise or lower the signal
# Procedure, shortened: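 Cells of the HepG2 human liver line bear multiple cis-driven reporter transcription units. Reporter mRNA after 24 h exposure is reverse-transcribed, amplified, labelled and resolved by capillary electrophoresis, with gain- or loss-of-signal fitting relative to DMSO.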
# [3] = ATG_NF_kB_CIS: Attagene CIS-FACTORIAL HepG2 Assay for human Nuclear Factor Kappa B (NF-kB) (AID 2282991); conditions: HepG2 Attagene cis-factorial NF-kB reporter mRNA; actives raise or lower the signal
# Procedure, shortened: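 Endpoint from a 52-component multiplexed HepG2 reporter panel: cis-regulated transcription units transiently transfected, 24 h dosing, reporter mRNA quantified by RT-PCR and capillary electrophoresis, scored as increase or decrease against DMSO.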
# [4] = ATG_NRF2_ARE_CIS: Attagene CIS-FACTORIAL HepG2 Assay for human Nuclear Factor Erythroid 2 Related Factor 2 (NFR2) response to Antioxidant Response Elements (ARE) (AID 2282992); conditions: HepG2 Attagene ARE/NRF2 reporter, transcription factor activity; actives raise or lower the signal
# Procedure, shortened: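 Multiplexed reporter mRNA profiling in HepG2 after a 24 h chemical exposure. Curves fitted in both directions relative to DMSO negative control.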
# [5] = ATG_Oct_MLP_CIS: Attagene CIS-FACTORIAL HepG2 Assay for human Octamer-Binding Transcription Factor (Oct) (AID 2282993); conditions: HepG2 Attagene cis-factorial Oct reporter, mRNA; actives raise or lower the signal
# Procedure, shortened: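 Cells of the HepG2 line express promoter-controlled reporter sequences whose mRNA levels, after 24 h treatment, are measured by RT-PCR and capillary electrophoresis. Increases and decreases are scored relative to DMSO.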
# [6] = molecular target: Cellular tumor antigen p53 (Homo sapiens) (UniProt P04637); assay: ATG_p53_CIS: Attagene CIS-FACTORIAL HepG2 Assay for human p53 Transcription Factor (AID 2282994); conditions: HepG2 p53 cis-element reporter, Attagene mRNA; actives raise or lower the signal
# Procedure, shortened: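 Multiplexed reporter mRNA assay in human HepG2 liver cells; cis-regulated units report endogenous factor activity. Values come from bidirectional curve fitting against DMSO negative control after 24 h treatment.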
# [7] = BSK_3C_TissueFactor: BioMAP Diversity Plus: 3C Assay for Tissue Factor Biomarker Activity (AID 2282997); conditions: BioMAP 3C HUVEC, tissue factor biomarker readout; actives raise or lower the signal
# Procedure, shortened: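 Dosing of human umbilical vein endothelial cells preceded a 24 h incubation. Tissue Factor was then read by ELISA, with increases and decreases both scored relative to DMSO controls.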
# [8] = BSK_3C_uPAR: BioMAP Diversity Plus: 3C Assay for Urokinase-type plasminogen activator receptor (uPAR) Biomarker Activity (AID 2282998); conditions: BioMAP 3C HUVEC, uPAR biomarker ELISA; actives raise or lower the signal
# Procedure, shortened: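 Endothelial primary cells of human umbilical vein origin received test chemical; 24 h later uPAR was assayed by ELISA. Fitting was bidirectional, DMSO as negative control.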
# [9] = BSK_3C_VCAM1: BioMAP Diversity Plus: 3C Assay for Vascular cell adhesion molecule 1 (VCAM1) Biomarker Activity (AID 2282999); conditions: BioMAP 3C HUVEC, VCAM1 ELISA, cytokine-stimulated; actives raise or lower the signal
# Procedure, shortened: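 Endothelial cells from human umbilical vein are treated with test chemical. At 24 h, VCAM-1 is measured by ELISA, and responses in either direction are fitted relative to DMSO.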
# [10] = BSK_4H_Eotaxin3: BioMAP Diversity Plus: 4H Assay for Eotaxin 3 Biomarker Activity (AID 2283000); conditions: primary human endothelial cells (HUVEC); actives raise or lower the signal;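 as to outcome: CCL26 protein level quantified by ELISA in parallel with SRB cytotoxicity check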
# Procedure, shortened: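 Human umbilical vein endothelial cells (BSK_4H system) dosed with test chemical; Eotaxin-3 (CCL26) measured by ELISA 24 h after dosing. Bidirectional curve fitting relative to DMSO negative control as baseline.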
# [11] = molecular target: human Peroxisome Proliferator-activated Receptor alpha (PPARa), PPARA (gene 5465) (UniProt Q07869); assay: ATG_PPARa_TRANS: Attagene TRANS-FACTORIAL HepG2 Assay for human Peroxisome Proliferator-activated Receptor alpha (PPARa) (AID 2283001; active = hit-call score of the fitted dose curve at least 0.9, where 1 is the maximum;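 as to AC50: potency for gain of reporter signal over DMSO so agonist or activator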)
# Procedure, shortened: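 Read-out is fluorescence of reporter cDNA fragments resolved by capillary electrophoresis after RT-PCR. Human HepG2 liver cells carried transfected PPARa-Gal4 chimera and GAL4-UAS reporter units, treated 24 h; activity scored as increase over DMSO.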
# [12] = molecular target: human Peroxisome Proliferator-activated Receptor delta (PPARd), PPARD (gene 5467) (UniProt Q03181); assay: ATG_PPARd_TRANS: Attagene TRANS-FACTORIAL HepG2 Assay for human Peroxisome Proliferator-activated Receptor delta (PPARd) (AID 2283002; active = hit-call score of the fitted dose curve at least 0.9, where 1 is the maximum)
# Procedure, shortened: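 Cell-based TRANS reporter: HepG2, transient MRTU transfection, 24 h exposure. Readout = reporter mRNA (RT-PCR/CE, 6-FAM). Gain-of-signal fit vs DMSO control.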
# [13] = read-out: Intercellular Adhesion Molecule 1 (ICAM1), ICAM1 (gene 3383); assay: BSK_3C_ICAM1: BioMAP Diversity Plus: 3C Assay for Intercellular Adhesion Molecule 1 (ICAM1) Biomarker Activity (AID 2283003); conditions: primary human endothelial cells (HUVEC); actives raise or lower the signal
# Procedure, shortened: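 ICAM-1 levels measured by ELISA after HUVEC cultures in the 3C system had been dosed for 24 h. Gain or loss of signal relative to DMSO was fitted in both directions.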
# [14] = molecular target: human Retinoic Acid Receptor beta (RARb), RARB (gene 5915) (UniProt P10826); assay: ATG_RARb_TRANS: Attagene TRANS-FACTORIAL HepG2 Assay for human Retinoic Acid Receptor beta (AID 2283004; active = hit-call score of the fitted dose curve at least 0.9, where 1 is the maximum)
# Procedure, shortened: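 Induction of reporter mRNA from a chimeric RARb-Gal4 construct was measured by RT-PCR, FAM labelling, HpaI digestion and capillary electrophoresis. Measurements followed 24 h compound treatment of transiently transfected human HepG2 liver cells, with DMSO as baseline.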
# [15] = molecular target: Retinoic acid receptor alpha (Homo sapiens) (UniProt P10276); assay: ATG_RARa_TRANS: Attagene TRANS-FACTORIAL HepG2 Assay for human Retinoic Acid Receptor alpha (RARa) (AID 2283005; active = hit-call score of the fitted dose curve at least 0.9, where 1 is the maximum)
# Procedure, shortened: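 Reporter transcripts, measured by RT-PCR with fluorescent labeling and capillary electrophoresis after 24 h dosing, reflect activity of an exogenous human RARa–GAL4 fusion in transiently transfected HepG2. Fitted for increase relative to DMSO.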
# [16] = BSK_3C_Proliferation: Cell Proliferation Assessment in the BioMAP Diversity Plus: 3C Assay (AID 2283006); conditions: primary human endothelial cells (HUVEC);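 as to AC50: potency may reflect either rise or fall in cell number versus DMSO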
# Procedure, shortened: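 Read-out is total protein by SRB absorbance at 560 nm, taken as a proxy for relative cell number. Primary human umbilical vein endothelium cultured below confluence was dosed for 48 h, TCA-fixed and SRB-stained; curves were fitted bidirectionally versus DMSO.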
# [17] = molecular target: Peroxisome proliferator-activated receptor gamma (Homo sapiens) (UniProt P37231); assay: ATG_PPARg_TRANS: Attagene TRANS-FACTORIAL HepG2 Assay for human Peroxisome Proliferator-activated Receptor-gamma (PPARg) (AID 2283007; active = hit-call score of the fitted dose curve at least 0.9, where 1 is the maximum)
# Procedure, shortened: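 Endpoint reflects upward reporter mRNA change versus DMSO controls. Setup: transiently transfected HepG2, GAL4-UAS reporters driven by chimeric NR-Gal4, 24 h incubation, RT-PCR with capillary electrophoresis read-out.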
# [18] = molecular target: Nuclear receptor subfamily 1 group I member 2 (Homo sapiens) (UniProt O75469); assay: ATG_PXR_TRANS: Attagene TRANS-FACTORIAL HepG2 Assay for human Pregnane X Receptor (PXR) (AID 2283008; active = hit-call score of the fitted dose curve at least 0.9, where 1 is the maximum)
# Procedure, shortened: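 Measures mRNA induction of a GAL4-UAS-driven reporter in human HepG2 cells transiently expressing PXR fused to Gal4, following 24 h treatment. DMSO served as negative control and baseline.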
# [19] = molecular target: human Retinoic Acid Receptor gamma (RARg), RARG (gene 5916) (UniProt P13631); assay: ATG_RARg_TRANS: Attagene TRANS-FACTORIAL HepG2 Assay for human Retinoic Acid Receptor gamma (RARg) (AID 2283009; active = hit-call score of the fitted dose curve at least 0.9, where 1 is the maximum)
# Procedure, shortened: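 Transient transfection of HepG2 with multi-reporter constructs, then 24 h chemical treatment. Total RNA isolated, reverse-transcribed, PCR-amplified, fluorescently labelled and resolved by capillary electrophoresis; activity scored as mRNA induction versus DMSO.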
# [20] = molecular target: human RAR-related Orphan Receptor beta (RORb), RORB (gene 6096) (UniProt Q92753); assay: ATG_RORb_TRANS: Attagene TRANS-FACTORIAL HepG2 Assay for human RAR-related Orphan Receptor beta (RORb) (AID 2283010; active = hit-call score of the fitted dose curve at least 0.9, where 1 is the maximum)
# Procedure, shortened: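 Readout is reporter-gene mRNA induction, detected as fluorescence after RT-PCR and capillary electrophoresis, fitted for gain of signal against DMSO controls. Transiently transfected HepG2 liver cells carrying GAL4-UAS reporter constructs were treated for 24 hours.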
# Nuclear receptor subfamily 1 group I member 2 (Homo sapiens), sequence (O75469 whole entry, looked up, the tested form may be a part): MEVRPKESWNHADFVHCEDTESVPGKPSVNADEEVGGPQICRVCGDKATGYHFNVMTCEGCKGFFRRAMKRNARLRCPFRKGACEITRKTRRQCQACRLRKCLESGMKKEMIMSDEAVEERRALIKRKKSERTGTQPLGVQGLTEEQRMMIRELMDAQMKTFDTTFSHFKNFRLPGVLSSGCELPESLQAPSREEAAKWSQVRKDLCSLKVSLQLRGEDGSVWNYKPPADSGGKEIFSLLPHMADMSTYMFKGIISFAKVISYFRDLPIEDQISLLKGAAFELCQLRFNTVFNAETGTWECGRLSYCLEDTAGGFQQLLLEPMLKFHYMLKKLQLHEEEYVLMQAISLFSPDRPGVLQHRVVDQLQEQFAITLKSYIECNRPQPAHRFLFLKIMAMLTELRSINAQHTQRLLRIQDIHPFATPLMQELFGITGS
# Myc proto-oncogene protein (Homo sapiens), sequence (P01106 whole entry, looked up): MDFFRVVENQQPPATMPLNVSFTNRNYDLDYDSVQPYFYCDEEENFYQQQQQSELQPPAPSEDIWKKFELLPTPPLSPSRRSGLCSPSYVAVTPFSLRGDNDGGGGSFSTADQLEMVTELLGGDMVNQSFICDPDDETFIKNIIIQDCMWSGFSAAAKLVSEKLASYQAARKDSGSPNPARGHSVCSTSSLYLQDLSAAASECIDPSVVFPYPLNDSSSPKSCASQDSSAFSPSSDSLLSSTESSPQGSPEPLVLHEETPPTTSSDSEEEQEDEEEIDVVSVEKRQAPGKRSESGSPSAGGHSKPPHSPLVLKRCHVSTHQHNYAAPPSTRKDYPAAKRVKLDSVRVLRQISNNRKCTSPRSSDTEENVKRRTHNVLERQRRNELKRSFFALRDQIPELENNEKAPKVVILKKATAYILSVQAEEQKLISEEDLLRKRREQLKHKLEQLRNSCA
# human Retinoic Acid Receptor gamma (RARg), RARG (gene 5916), sequence (P13631 whole entry, looked up): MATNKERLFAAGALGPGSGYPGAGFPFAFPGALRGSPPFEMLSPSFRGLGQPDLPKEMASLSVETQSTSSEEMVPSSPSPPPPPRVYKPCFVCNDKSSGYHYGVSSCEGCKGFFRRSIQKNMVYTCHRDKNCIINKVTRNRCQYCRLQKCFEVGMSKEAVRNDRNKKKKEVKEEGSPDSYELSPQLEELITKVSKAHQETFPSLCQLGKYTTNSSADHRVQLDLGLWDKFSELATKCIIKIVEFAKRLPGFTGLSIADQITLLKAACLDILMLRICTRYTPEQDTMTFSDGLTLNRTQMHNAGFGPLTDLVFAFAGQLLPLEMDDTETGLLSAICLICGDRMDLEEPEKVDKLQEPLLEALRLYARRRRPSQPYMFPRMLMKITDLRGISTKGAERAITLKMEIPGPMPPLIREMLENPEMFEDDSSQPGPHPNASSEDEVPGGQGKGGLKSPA
# Retinoic acid receptor alpha (Homo sapiens), sequence (P10276 whole entry, looked up, the tested form may be a part): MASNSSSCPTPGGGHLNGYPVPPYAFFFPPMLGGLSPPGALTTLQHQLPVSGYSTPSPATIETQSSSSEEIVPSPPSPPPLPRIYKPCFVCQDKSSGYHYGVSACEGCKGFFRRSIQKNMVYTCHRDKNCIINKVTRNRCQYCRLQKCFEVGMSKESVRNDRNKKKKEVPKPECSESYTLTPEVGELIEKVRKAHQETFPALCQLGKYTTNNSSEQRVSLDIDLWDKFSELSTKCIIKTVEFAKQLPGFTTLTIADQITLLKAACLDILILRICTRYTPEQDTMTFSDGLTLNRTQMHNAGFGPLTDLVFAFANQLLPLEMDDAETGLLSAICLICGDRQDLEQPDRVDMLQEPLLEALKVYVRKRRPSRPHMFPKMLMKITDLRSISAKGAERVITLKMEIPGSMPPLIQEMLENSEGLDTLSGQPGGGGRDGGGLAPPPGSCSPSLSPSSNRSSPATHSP
# human Peroxisome Proliferator-activated Receptor alpha (PPARa), PPARA (gene 5465), sequence (Q07869 whole entry, looked up, the tested form may be a part): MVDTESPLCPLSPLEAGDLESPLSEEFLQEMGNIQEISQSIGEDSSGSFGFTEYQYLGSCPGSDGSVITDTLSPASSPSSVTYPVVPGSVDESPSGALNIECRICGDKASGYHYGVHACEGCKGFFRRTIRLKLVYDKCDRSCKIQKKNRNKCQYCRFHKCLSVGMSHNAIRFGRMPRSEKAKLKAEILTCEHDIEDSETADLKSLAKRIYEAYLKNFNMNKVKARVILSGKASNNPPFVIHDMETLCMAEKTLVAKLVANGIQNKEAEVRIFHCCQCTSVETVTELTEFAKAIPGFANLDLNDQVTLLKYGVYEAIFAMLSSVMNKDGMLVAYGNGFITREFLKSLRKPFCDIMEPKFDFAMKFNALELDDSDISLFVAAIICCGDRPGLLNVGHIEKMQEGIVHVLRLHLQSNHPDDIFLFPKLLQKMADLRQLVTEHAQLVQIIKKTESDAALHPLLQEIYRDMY
# human Retinoic Acid Receptor beta (RARb), RARB (gene 5915), sequence (P10826 whole entry, looked up, the tested form may be a part): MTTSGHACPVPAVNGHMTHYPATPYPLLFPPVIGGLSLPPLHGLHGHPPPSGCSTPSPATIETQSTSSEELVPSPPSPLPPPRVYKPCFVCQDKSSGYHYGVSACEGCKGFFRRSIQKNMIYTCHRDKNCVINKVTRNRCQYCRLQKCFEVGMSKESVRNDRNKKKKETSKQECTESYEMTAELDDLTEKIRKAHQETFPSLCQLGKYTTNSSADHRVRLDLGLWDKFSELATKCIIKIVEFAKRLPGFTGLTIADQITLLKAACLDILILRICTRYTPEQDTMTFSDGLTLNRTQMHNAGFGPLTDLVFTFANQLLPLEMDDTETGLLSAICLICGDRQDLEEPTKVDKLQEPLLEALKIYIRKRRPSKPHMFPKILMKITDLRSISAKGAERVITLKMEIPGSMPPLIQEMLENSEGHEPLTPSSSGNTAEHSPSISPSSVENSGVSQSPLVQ
# human Peroxisome Proliferator-activated Receptor delta (PPARd), PPARD (gene 5467), sequence (Q03181 whole entry, looked up): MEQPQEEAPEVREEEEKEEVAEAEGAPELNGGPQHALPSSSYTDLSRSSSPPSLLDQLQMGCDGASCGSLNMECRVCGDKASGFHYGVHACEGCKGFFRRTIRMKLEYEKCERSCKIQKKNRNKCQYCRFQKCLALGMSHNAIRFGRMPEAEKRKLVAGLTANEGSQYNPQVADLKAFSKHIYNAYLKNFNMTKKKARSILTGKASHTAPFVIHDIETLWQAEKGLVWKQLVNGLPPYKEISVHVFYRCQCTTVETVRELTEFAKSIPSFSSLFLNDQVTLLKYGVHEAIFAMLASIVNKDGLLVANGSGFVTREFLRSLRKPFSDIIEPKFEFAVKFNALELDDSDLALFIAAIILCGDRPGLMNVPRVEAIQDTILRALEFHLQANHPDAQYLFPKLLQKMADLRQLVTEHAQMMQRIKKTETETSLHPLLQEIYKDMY
# Cellular tumor antigen p53 (Homo sapiens), sequence (P04637 whole entry, looked up): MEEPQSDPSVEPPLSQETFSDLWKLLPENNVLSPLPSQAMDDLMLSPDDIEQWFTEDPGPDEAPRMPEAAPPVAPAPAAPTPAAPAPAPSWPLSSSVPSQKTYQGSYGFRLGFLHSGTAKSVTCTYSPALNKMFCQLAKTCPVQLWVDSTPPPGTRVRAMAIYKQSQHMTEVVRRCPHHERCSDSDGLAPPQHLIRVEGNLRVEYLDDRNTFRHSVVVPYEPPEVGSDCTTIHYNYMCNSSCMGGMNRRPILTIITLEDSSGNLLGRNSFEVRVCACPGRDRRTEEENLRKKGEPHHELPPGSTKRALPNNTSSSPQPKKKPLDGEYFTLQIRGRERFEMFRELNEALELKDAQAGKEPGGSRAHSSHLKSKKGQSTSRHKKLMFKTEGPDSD
# human RAR-related Orphan Receptor beta (RORb), RORB (gene 6096), sequence (Q92753 whole entry, looked up, the tested form may be a part): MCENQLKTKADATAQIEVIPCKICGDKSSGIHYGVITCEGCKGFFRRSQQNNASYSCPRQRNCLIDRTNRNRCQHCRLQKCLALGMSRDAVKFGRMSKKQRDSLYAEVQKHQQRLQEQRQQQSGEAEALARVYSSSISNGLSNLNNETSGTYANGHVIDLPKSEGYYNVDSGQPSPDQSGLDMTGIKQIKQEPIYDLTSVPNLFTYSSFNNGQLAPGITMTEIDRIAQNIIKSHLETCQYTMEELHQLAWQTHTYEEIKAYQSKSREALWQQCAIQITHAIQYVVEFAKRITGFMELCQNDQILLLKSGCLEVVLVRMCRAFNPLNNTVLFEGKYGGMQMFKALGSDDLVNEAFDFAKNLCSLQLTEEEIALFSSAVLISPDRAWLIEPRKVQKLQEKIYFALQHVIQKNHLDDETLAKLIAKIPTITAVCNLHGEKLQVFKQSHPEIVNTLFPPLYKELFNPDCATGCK
# Peroxisome proliferator-activated receptor gamma (Homo sapiens), sequence (P37231 whole entry, looked up, the tested form may be a part): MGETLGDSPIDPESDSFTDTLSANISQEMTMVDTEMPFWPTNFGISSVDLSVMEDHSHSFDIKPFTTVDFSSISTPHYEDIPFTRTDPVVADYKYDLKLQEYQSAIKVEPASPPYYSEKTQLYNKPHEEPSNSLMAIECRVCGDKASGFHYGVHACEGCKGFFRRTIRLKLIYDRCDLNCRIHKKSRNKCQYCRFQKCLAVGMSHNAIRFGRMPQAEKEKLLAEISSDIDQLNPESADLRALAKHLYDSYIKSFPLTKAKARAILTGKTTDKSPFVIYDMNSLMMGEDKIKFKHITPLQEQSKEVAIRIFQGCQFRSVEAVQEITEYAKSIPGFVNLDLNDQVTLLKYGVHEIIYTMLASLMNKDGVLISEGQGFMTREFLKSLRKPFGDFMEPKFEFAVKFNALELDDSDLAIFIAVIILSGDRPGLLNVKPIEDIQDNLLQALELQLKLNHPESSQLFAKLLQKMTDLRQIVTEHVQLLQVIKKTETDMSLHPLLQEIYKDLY
smiles,measurement,setting,value
O=C(O)C(F)(F)OC(F)(F)C(F)(F)OC(F)(F)C(F)(F)OC(F)(F)C(F)(F)C(F)(F)C(F)(F)F,AC50,[1],80.8 µM (active)
same,outcome,[1],inactive
same,AC50,[2],11.9 µM (active)
same,outcome,[2],inactive
same,AC50,[3],27.5 µM (active)
same,outcome,[3],inactive
same,AC50,[4],4.04 µM (active)
same,outcome,[4],inactive
same,AC50,[5],34 µM (active) and 29.7 µM (active)
same,AC50,[6],27.4 µM (active)
same,outcome,[6],inactive
same,AC50,[7],22.3 µM (active) and 27.7 µM (active)
same,AC50,[8],21.3 µM (active) and 23 µM (active)
same,AC50,[9],52.2 µM (active) and 50.4 µM (active)
same,AC50,[10],45.5 µM (active) and 51.6 µM (active)
same,AC50,[11],24 µM (active)
same,outcome,[11],inactive
same,outcome,[12],inactive
same,AC50,[13],45.4 µM (active) and 53.1 µM (active)
same,outcome,[14],inactive
same,outcome,[15],inactive
same,AC50,[16],18 µM (active) and 18.4 µM (active)
same,AC50,[17],13.1 µM (active) and 19.1 µM (active)
same,AC50,[18],16.5 µM (active) and 19.4 µM (active)
same,outcome,[19],inactive
same,outcome,[20],inactive
O=C(NCc1ncc(C(F)(F)F)cc1Cl)c1c(Cl)cccc1Cl,outcome,[1],inactive
same,outcome,[2],inactive
same,AC50,[3],21.8 µM (active)
same,AC50,[4],1.97 µM (active)
same,outcome,[5],inactive
same,outcome,[6],inactive
same,outcome,[7],inactive
same,outcome,[8],inactive
same,outcome,[9],inactive
same,outcome,[10],inactive
same,outcome,[11],inactive
same,outcome,[12],inactive
same,outcome,[13],inactive
same,outcome,[14],inactive
same,outcome,[15],inactive
same,outcome,[16],inactive
same,AC50,[17],13.7 µM (active)
same,AC50,[18],675 nM (active)
same,outcome,[19],inactive
CC1COCc2cc3c(cc21)C(C)(C)C(C)C3(C)C (configuration not stated),AC50,[1],170 µM (active)
same,AC50,[2],120 µM (active)
same,AC50,[3],166 µM (active)
same,AC50,[4],41.2 µM (active)
same,outcome,[5],inactive
same,outcome,[6],inactive
same,outcome,[11],inactive
same,outcome,[12],inactive
same,outcome,[14],inactive
same,AC50,[17],66.9 µM (active)
same,AC50,[18],2140 nM (active)
same,outcome,[19],inactive
CCOC(C)=O,outcome,[1],inactive
same,outcome,[2],inactive
same,outcome,[3],inactive
same,outcome,[4],inactive
same,outcome,[5],inactive
same,outcome,[6],inactive
same,outcome,[11],inactive
same,outcome,[12],inactive
same,outcome,[14],inactive
same,outcome,[17],inactive
same,outcome,[18],inactive
same,outcome,[19],inactive
same,outcome,[20],inactive
FC(F)(F)N1C(F)(F)C(F)(F)OC(F)(F)C1(F)F,outcome,[1],inactive
same,outcome,[2],inactive
same,outcome,[3],inactive
same,outcome,[4],inactive
same,outcome,[5],inactive
same,outcome,[6],inactive
same,outcome,[11],inactive
same,outcome,[12],inactive
same,outcome,[14],inactive
same,outcome,[15],inactive
same,outcome,[20],inactive
O=P(O)(O)CCC(F)(F)C(F)(F)C(F)(F)C(F)(F)C(F)(F)C(F)(F)F,outcome,[1],inactive
same,outcome,[2],inactive
same,outcome,[3],inactive
same,outcome,[4],inactive
same,outcome,[5],inactive
same,outcome,[6],inactive
same,outcome,[7],inactive
same,outcome,[8],inactive
same,outcome,[9],inactive
same,AC50,[10],447 nM (active)
same,outcome,[10],inactive
same,outcome,[11],inactive
same,outcome,[12],inactive
same,outcome,[13],inactive
same,outcome,[14],inactive
same,outcome,[16],inactive
same,outcome,[17],inactive
same,outcome,[19],inactive
same,outcome,[20],inactive
O=C(c1cc(O)c(O)c(O)c1)c1ccc(O)c(O)c1O,outcome,[1],inactive
same,outcome,[2],inactive
same,outcome,[3],inactive
same,outcome,[4],inactive
same,outcome,[5],inactive
same,AC50,[6],100 µM (active)
same,outcome,[11],inactive
same,outcome,[12],inactive
same,outcome,[14],inactive
same,outcome,[18],inactive
same,outcome,[19],inactive
same,outcome,[20],inactive
